Many of the other results were omitted from the sample, so hits are more common in it than they were.
TbREL1 primary: TbREL1 inhibition, primary screen | P86926 | TbREL1 RNA ligation, FRET fluorescence | inhibition, % at 9.66 µM | hit rate 0.49% among 89,000;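 active = inhibition above the mean inhibition across all screened compounds plus 3 SD, cut at about 11% in these data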;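 note: 0% = plate median of test wells and 100% = NSC42067 control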
Target sequence (P86926 whole entry, looked up): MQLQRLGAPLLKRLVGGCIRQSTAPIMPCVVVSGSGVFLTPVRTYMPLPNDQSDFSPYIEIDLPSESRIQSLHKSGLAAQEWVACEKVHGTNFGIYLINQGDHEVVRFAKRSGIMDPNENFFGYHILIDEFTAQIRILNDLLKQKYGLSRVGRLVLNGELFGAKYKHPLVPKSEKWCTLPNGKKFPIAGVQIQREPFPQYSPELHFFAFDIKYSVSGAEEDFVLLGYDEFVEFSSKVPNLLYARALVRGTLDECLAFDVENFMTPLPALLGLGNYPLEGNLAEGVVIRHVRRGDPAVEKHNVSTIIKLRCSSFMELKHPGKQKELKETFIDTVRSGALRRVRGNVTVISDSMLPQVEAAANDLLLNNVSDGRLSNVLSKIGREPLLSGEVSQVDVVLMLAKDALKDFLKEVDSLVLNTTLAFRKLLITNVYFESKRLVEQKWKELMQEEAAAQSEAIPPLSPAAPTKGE
TbREL1 confirm: TbREL1 inhibition, confirmation | shares compounds with TbREL1 primary | TbREL1 RNA ligation, FRET fluorescence | inhibition, % at 9.66 µM | hit rate 37% among 390 | AID 1117282;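 active = mean inhibition across replicates above a set limit taken from the earlier primary screen, cut at about 11% in these data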;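 note: 0% = REL1 with substrate and DMSO and 100% = REL1 plus control inhibitor NSC42067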
The depositor's hits bear a star.

SMILES	TbREL1 primary	others
CCCNC(=O)C1(C)CCCN(C(=O)c2ccccc2OC(F)(F)F)C1 (centres undefined)	5
COC(=O)[C@]12C[C@H](CC(=O)N3CCN(C(=O)c4ccco4)CC3)C(=O)N(Cc3ccco3)C1=C[C@H](COCc1ccccc1)O[C@@H]2C	-1
O=C(CN1CCN(c2ccc(O)cc2)CC1)Nc1ccc2c(c1)OCCO2	-2
CCc1nccn1CC(=O)c1ccc(O)c(O)c1	-1
CC(=O)Nc1ccc(CN2C(=O)C(CCc3ccccc3)ON=C2c2cnccn2)cc1 (centres undefined)	0
Nc1ccc2oc(=O)c3ccccc3c2c1	-2
O=C(NCCc1c[nH]c2ccccc12)OCc1cn(Cc2ccccc2C(F)(F)F)nn1	-5
Cc1ccc(-n2c(-c3ccccc3)n[nH]c2=S)cc1	-5
C[C@H]1[C@@H](OC(=O)Oc2ccc([N+](=O)[O-])cc2)CC[C@@]23CCCN2C(=O)CCC[C@@H]13	-2
O=c1/c(=C/c2ccco2)sc2n1CN(c1ccccc1)CN=2	4
CC(C)(C)C(=O)Nc1nnc(SCc2cccc(F)c2)s1	5
CCOC(=O)[C@]12CCCC=C1N(Cc1ccc(OC)cc1)C(=O)[C@@H]2CC(=O)N1CCSCC1	-3
CC(C)(C)c1ccc(C(=O)Nc2cc(Cl)c(F)cc2C(=O)O)cc1	13*	TbREL1 confirm=2
C=CCNC(=O)CN(C(=O)c1ccncn1)c1cccc(Br)c1	-1
CCCC[C@H]1C2CC(OC(=O)Nc3ccc(Br)cc3)C(C2)[C@H]2CCCCN21 (some centres undefined)	5
Cc1cc(C)c2sc(N(CCN(C)C)C(=O)c3c(F)cccc3F)nc2c1	2
Cc1ccccc1NC(=O)Cn1nnc(-c2ccncc2)n1	2
C=CCN1C(=O)[C@H](CC(=O)NCCCC)[C@@]2(C(=O)OCC)CCCC=C12	-3
COc1cc2c(cc1OC)C(c1ccc(-c3ccc(Cl)c(Cl)c3)o1)=NCC2	14*	TbREL1 confirm=24*
COc1cccc(CN(C)C(=O)[C@@H](Cc2ccccc2)NC(=O)[C@H]2O[C@@H](n3ccc(=O)[nH]c3=O)[C@H](O)[C@@H]2O)c1	-2
CCn1c(SCC(=O)Nc2ccc(C(=O)OC)cc2)nnc1-c1cccc(Cl)c1	-1
C/C(=N\Nc1ccc(Cl)c(C(=O)O)c1)c1cccc([N+](=O)[O-])c1	2
O=C(c1ccccc1)c1ccc(N2CCOCC2)cc1	1
Cn1c(Cc2cccs2)nnc1SCC(=O)Nc1ccc2c(c1)OCO2	1
Clc1ccc(OCCNCCc2ccccc2)cc1	4
SMILES	TbREL1 primary	others
COc1cccc(C2NC(=S)N(Cc3ccc(F)cc3)C(C)=C2C(C)=O)c1 (centres undefined)	-7
COc1ccccc1C(=O)NC1CCCCN(Cc2ccc(C)cc2)C1=O (centres undefined)	-2
COc1cccc(NC(=O)C2CCCN2C(=O)NCc2ccccc2OC)c1 (centres undefined)	2
OCCNCCOCCOc1ccccc1-c1ccccc1	3
Cc1[nH]c2ccccc2c1CC(=O)Nc1ccc(Nc2ccccc2)cc1	-4
O=C(Nc1nc2ccccc2s1)c1ccc(Cl)s1	4
COc1ccc(Nc2nc(NCc3ccco3)nc(N)c2[N+](=O)[O-])cc1	0
COc1ccc(CN2C(=O)c3cccc4cccc(c34)C2c2nc3ccccc3[nH]2)cc1 (centres undefined)	0
O=C(NNc1cc(Cl)ccc1Cl)C1CCC1	91*	TbREL1 confirm=1
COC(=O)C1=C(C)N(C)C(=NCc2ccccc2C(F)(F)F)NC1c1cccc(F)c1 (centres undefined)	13*	TbREL1 confirm=18*
Cc1ccc(C(=O)N/C(=C\c2ccc(-c3cccc([N+](=O)[O-])c3)o2)C(=O)NC(C)(C)C)cc1	-2
CC(C)C[C@H](NC(=O)c1[nH]cnc1C(=O)N[C@@H](Cc1ccccc1)C(=O)OCc1ccccc1)C(=O)OCc1ccccc1	0
CC(C)(C)OC(=O)NCc1cc2c(cc1/C=C/S(=O)(=O)NC1CCCC1)OCO2	5
N[C@H]1CC[C@@H]2SC[C@@H](C(=O)O)N2C1=O	5
CCN(CC)c1c2c(nc3ncnn13)CCCC2	6
COP(=O)(O)[C@@H](CC(C)C)NC(=O)OCc1ccccc1	0
CC(=O)Nc1ccc(CN2C(=O)C(Cc3ccccc3)ON=C2c2ncccc2C)cc1 (centres undefined)	0
CC(=O)c1cnc(N(C)C)s1	0
CCCCCCCCN1C(=O)[C@@H](CC(=O)NCC2CCCCC2)C[C@@]2(C(=O)OC)C1=C[C@H](C(C)C)O[C@@H]2C1CC1	8
COC(=O)C1=C(C)N(Cc2ccccc2C(F)(F)F)C(=NCc2cccc(C(F)(F)F)c2)NC1c1ccc(C(F)(F)F)cc1 (centres undefined)	18*	TbREL1 confirm=20*
CCC[C@H]1[C@@H](NC(=O)c2cccc(C)c2)CC[C@@]23CCCN2C(=O)CCC[C@@H]13	5
C=CCc1c(C)nc2cc(-c3ccc(C)cc3)[nH]n2c1=O	-1
Cc1nc2cc(-c3ccsc3-n3c(C)ccc3C)[nH]n2c(=O)c1Cl	27*	TbREL1 confirm=3
C[C@@H](CN1C2=NC[C@H](Cc3ccccc3)N2C[C@H]1Cc1ccc(O)cc1)NC(=O)CCC1CCCCC1	9
Oc1ccc(C[C@@H]2CNCCN2CCc2cccc3ccccc23)cc1	3
SMILES	TbREL1 primary	others
CCOc1ccc(-n2c(COc3ccccc3)nnc2SCc2nc3ccccc3[nH]2)cc1	4
CCOc1ccc(OCCSc2nc(C)cc(=O)[nH]2)cc1	11*	TbREL1 confirm=3
Cn1cc(CC(=O)Nc2ccc(Oc3cccnc3)cc2)c2ccccc21	-3
COc1cc(NC(=O)c2cc(C)on2)cc(C(=O)Nc2cccc(C(F)(F)F)c2)c1	7
Cc1cc(C)n(-c2ccc(C(=O)N3CCN(S(=O)(=O)c4ccc(OC(F)(F)F)cc4)CC3)cc2)n1	-1
CN(C)CCCN(C(=O)c1ccc(S(=O)(=O)N2CCc3ccccc32)cc1)c1nc2ccc(F)cc2s1	12*	TbREL1 confirm=8
Cc1ccc(O)c(NC(=O)c2cccc(S(=O)(=O)N3CCCCC3)c2)c1	-4
Cc1cc(C)n(CCC(=O)N/N=C/c2ccc(Cl)c([N+](=O)[O-])c2)n1	-3
COC(=O)c1cnn2c(C)c(Cc3cccc(F)c3)c(C)nc12	16*	TbREL1 confirm=2
COC(=O)C1=C(C)N(Cc2ccccc2C(F)(F)F)C(=NCc2ccc3c(c2)OCO3)NC1c1cccc(F)c1 (centres undefined)	13*	TbREL1 confirm=18*
COC(=O)CNC(=O)CNC1(C(=O)NCCc2c[nH]c3ccccc23)CCCCC1	-5
CCC[C@H]1[C@@H](NC(=O)C2CCCCC2)CC[C@@]23CCCN2C(=O)CCC[C@@H]13	36*	TbREL1 confirm=0
CC(C)CNS(=O)(=O)/C=C/c1ccccc1CCNC(=O)OC(C)(C)C	5
COC(=O)C1=C(C)N(Cc2ccccc2C(F)(F)F)C(=NCc2ccc3c(c2)OCO3)NC1c1ccc(Cl)cc1 (centres undefined)	11
O=C(c1ccc(-c2ccccc2)cc1)N1CCC(C(=O)N2CCCC2)CC1	3
COC(=O)c1ccc(Cn2cc([N+](=O)[O-])cn2)cc1	3
CN1CCCCC(NC(=O)C2CCCCC2)C1=O (centres undefined)	0
OC(c1ccc(Cl)cc1)c1ncc(-c2ccccc2Cl)[nH]1 (centres undefined)	7
CSCCC(NC(=O)COc1ccccc1)C(=O)N1CCN(c2ccccc2O)CC1 (centres undefined)	42*	TbREL1 confirm=3
CC(C)(CC(=O)c1ccccc1)CC(=O)c1ccccc1	-1
COc1cc(N=c2ssnc2Cl)c(OC)cc1Cl	2
Clc1cccc(CNC2CCC23CCCCC3)c1 (centres undefined)	-6
